# Test results from PubChem BioAssay (Tox21).
# Results filed as inconclusive are left out. Where a call stands in place of a potency, no number is given. A structure can be active in one record and inactive in another. The source made the active and inactive calls. Calls follow the shape of the dose curve; as a rule, active = well fitted inhibition curve with a large enough effect in the repeat runs; inconclusive = weak or mixed curves; inactive = flat fitted curve, though single readings scatter.
# Molecular target: Voltage-gated inwardly rectifying potassium channel KCNH2 (Homo sapiens) (UniProt Q12809)
# Assay: Human Ether-a-go-go-Related Gene (hERG) channel small molecule antagonists: fluorescence cell-based qHTS assay (AID 1671200); also: nearly all actives have a fitted effect of over 50% in size
# Conditions: hERG-U2OS cells, FluxOR thallium flux fluorescence; series mostly up to 76.8 µM
# Description: National Center for Advancing Translational Sciences [NCATS]
# U.S. Environmental Protection Agency [EPA]
# National Institutes of Environmental Health Sciences [NIEHS]
# National Toxicology Program [NTP]
# U.S. Food and Drug Administration [FDA]
# Mutations in the hERG channel cause Long QT (LQT) syndrome. LQT syndrome is a cardiac disorder which can cause ventricle arrhythmia and sudden death. Additionally, compounds which block the hERG channel can cause acquired LQT syndrome. Several FDA approved drugs have been removed from the market due to their hERG blocking activity. A cell-based hERG channel inhibition assay can be used to screen chemical compounds that inhibit hERG channel. This assay measures hERG channel activity using thallium ions as surrogate ions to measure potassium into the cells.
# Tox21 Assay Protocol Summary:
# hERG-U2OS cells were resuspended in culture medium and dispensed into 1536-well, black wall/clear-bottom plates at 1000cells/well/3uL using a Multidrop Combi dispenser (Thermo Fisher, Waltham, MA). After plates were incubated at 37 C overnight, 3 uL of Loading Buffer provided by FluxOR II Potassium Ion Channel Assay kit (Thermo, Carlsbad, CA) was added to each well. The assay plates were then incubated at room temperature in the dark for 1h. […] After the assay plates were incubated at room temperature for 10 min, 1 uL of Stimulus Buffer provided by FluxOR II Potassium Ion Channel Assay kit was added into each well and fluorescence intensity (480nm excitation/540nm emission) was continuously measured for 2 min at 1 second intervals using a Functional Drug Screening System (FDSS) 7000EX kinetic plate reader (Hamamatsu, Japan).
# Potency is read from the fitted curve at half-maximal effect.
# Voltage-gated inwardly rectifying potassium channel KCNH2 (Homo sapiens), sequence (Q12809 whole entry, looked up): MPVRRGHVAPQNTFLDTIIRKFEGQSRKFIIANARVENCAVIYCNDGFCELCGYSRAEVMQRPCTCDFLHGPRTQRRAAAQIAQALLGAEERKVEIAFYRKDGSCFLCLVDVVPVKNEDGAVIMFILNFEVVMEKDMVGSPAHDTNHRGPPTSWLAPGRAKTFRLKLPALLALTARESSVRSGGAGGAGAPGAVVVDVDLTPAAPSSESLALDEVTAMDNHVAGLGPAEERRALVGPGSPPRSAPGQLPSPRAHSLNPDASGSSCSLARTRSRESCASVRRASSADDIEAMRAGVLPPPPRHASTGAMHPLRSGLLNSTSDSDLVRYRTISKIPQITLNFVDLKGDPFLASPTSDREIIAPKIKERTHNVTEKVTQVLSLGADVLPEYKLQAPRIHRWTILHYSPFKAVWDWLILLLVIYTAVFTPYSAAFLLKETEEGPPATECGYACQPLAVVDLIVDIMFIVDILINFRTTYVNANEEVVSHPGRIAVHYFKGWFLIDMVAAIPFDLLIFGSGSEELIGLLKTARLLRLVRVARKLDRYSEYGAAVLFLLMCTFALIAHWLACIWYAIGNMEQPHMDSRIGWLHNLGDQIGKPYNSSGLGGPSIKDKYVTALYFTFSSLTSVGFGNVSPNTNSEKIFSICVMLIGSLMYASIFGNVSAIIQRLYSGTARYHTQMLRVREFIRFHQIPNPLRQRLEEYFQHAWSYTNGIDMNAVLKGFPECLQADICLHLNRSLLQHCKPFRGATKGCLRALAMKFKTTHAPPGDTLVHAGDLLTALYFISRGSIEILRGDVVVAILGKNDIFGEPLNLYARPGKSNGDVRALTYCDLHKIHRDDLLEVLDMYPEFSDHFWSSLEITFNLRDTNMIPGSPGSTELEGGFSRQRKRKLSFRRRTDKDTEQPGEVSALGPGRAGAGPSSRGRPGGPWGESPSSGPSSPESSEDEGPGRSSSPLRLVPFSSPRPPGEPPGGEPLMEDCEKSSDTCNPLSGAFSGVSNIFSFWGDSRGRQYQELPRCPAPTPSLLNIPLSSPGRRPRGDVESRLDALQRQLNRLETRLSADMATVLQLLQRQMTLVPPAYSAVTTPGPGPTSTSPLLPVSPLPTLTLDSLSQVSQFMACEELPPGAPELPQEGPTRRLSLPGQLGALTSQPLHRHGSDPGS
row,Structure (SMILES),Potency
1,CC(C)=CCC/C(C)=C/CO,inactive
2,COc1ccc(C(=O)c2ccccc2)c(O)c1,38.3 µM (active) and inactive
3,COc1ccc(O)cc1,inactive
4,Nc1cccc(N)c1,inactive
5,O=C(O)CCCCC1CCSS1 (stereo not given),inactive
6,C=CCOC(=O)CC(C)C,inactive
7,CC(=O)c1ccc(S(=O)(=O)NC(=O)NC2CCCCC2)cc1,inactive
8,COc1cc2c(c(OC)c1OC)-c1ccc(OC)c(=O)cc1[C@@H](NC(C)=O)CC2,inactive
9,c1ccc2[nH]c(-c3cscn3)nc2c1,inactive
10,CC(=O)Oc1ccccc1C(=O)O,inactive
11,O=C(OCc1ccccc1)c1ccccc1,inactive
12,CN(C)C=O,inactive
13,C=C(C)C(N)=O,inactive
14,C[C@]12CC[C@@H]3c4ccc(O)cc4C[C@@H](CCCCCCCCCS(=O)CCCC(F)(F)C(F)(F)F)[C@H]3[C@@H]1CC[C@@H]2O (stereo not given in full),inactive
15,C/C=C/c1ccc(O)c(OC)c1,inactive
16,C[C@]12C[C@H](O)[C@H]3[C@@H](CCC4=CC(=O)CC[C@@]43C)[C@@H]1CC[C@@H]2C(=O)CO,inactive
17,CC(=O)/C=C/C1=C(C)CCCC1(C)C,inactive
18,O=C1CCCCCN1,inactive
19,Cc1c(N(C)CS(=O)(=O)O)c(=O)n(-c2ccccc2)n1C,inactive
20,Cc1c(N(C)C)c(=O)n(-c2ccccc2)n1C,inactive

row,Structure (SMILES),Potency
1,O=C(O)CN(CC(=O)O)CC(=O)O,inactive
2,C=CC(=O)NC(C)(C)CS(=O)(=O)O,inactive
3,Cc1cccc2ccccc12,inactive
4,CC(=O)OC/C=C(C)/C=C/C=C(C)/C=C/C1=C(C)CCCC1(C)C,inactive
5,COC(=O)c1ccc(C=O)cc1,inactive
6,COC(=O)C1CCC(C(=O)OC)CC1 (stereo not given),inactive
7,COc1cc(C=O)ccc1O,inactive
8,NC(=O)OCC(COC(N)=O)c1ccccc1,inactive
9,N[C@@H](Cc1c[nH]c2ccccc12)C(=O)O,inactive
10,NC(=O)N/N=C/c1ccc([N+](=O)[O-])o1,inactive
11,CC(=O)CCC(C)C,inactive
12,O=[N+]([O-])c1ccc(O)cc1,inactive
13,CCCCOC(=O)CCCCCCCCC(=O)OCCCC,inactive
14,CCCCCCCCOc1ccc(C(=O)c2ccccc2)c(O)c1,inactive
15,Nc1ccc(N=Nc2ccccc2)c(N)n1,inactive
16,NC(=O)c1ccc([N+](=O)[O-])cc1Cl,inactive
17,CCCCC/C(C=O)=C\c1ccccc1,inactive
18,C#C[C@]1(O)CC[C@H]2[C@@H]3CCC4=CC(=O)CC[C@@H]4[C@H]3CC[C@@]21CC,inactive
19,C[C@]12C=CC(=O)C=C1CC[C@@H]1[C@@H]2C(=O)C[C@@]2(C)[C@H]1CC[C@]2(O)C(=O)CO,inactive
20,CO[C@H]1C=CO[C@@]2(C)Oc3c(C)c(O)c4c(O)c(c(/C=N/N5CCN(C)CC5)c(O)c4c3C2=O)NC(=O)/C(C)=C\C=C[C@H](C)[C@H](O)[C@@H](C)[C@@H](O)[C@@H](C)[C@H](OC(C)=O)[C@@H]1C,inactive
